The record followed here is the supplement of paper PMC8728848.

Holding throughout (test): glycan array binding signal (z-score within array); higher = stronger binding
Conditions in all cases: glycan notation: IUPAC condensed, linker removed

In experiment [1] the target is Fuc(a1-2)Gal. A digest of the protocol: (§1)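 Columns mapping to the same glycan were averaged after glycan names were converted to IUPAC-condensed notation. The data come from 3228 arrays in the Consortium for Functional Glycomics database, limited to those with an available protein sequence. Binding is reported as a within-array Z-score averaged across arrays of one protein sequence and across linkers.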

Experiment [2] deals with Fuc(a1-2)Gal(b1-3)GalNAc(b1-3)Gal(b1-4)Glc. A digest of the protocol:
as §1

The target of experiment [3] is Fuc(a1-2)[GalNAc(a1-3)]Gal. A digest of the protocol: as §1
In experiment [4] the target is Gal(a1-2)Gal. The gist of the method: as §1
The target in experiment [5] is Gal(b1-4)GlcNAc(b1-3)Gal(b1-4)GlcNAc. The gist of the method:
as §1

Experiment [6] concerns the target Gal(b1-4)GlcNAc(b1-3)Gal(b1-4)[Fuc(a1-3)]GlcNAc(b1-3)Gal(b1-4)[Fuc(a1-3)]GlcNAc. A digest of the protocol:
as §1

Experiment [7] deals with Gal(b1-4)GlcNAc(b1-6)[Gal(b1-3)]GlcNAc. A digest of the protocol: as §1
Experiment [8] deals with Gal6S(b1-4)Glc6S. A digest of the protocol: as §1
The target of experiment [9] is Glc(a1-4)Glc. The gist of the method: as §1
For experiment [10], the target named is Kdn(a2-3)Gal(b1-3)GlcNAc. A digest of the protocol:
as §1

Experiment [11] deals with Man(a1-2)Man(a1-2)Man(a1-3)[Man(a1-2)Man(a1-3)[Man(a1-2)Man(a1-6)]Man(a1-6)]Man(b1-4)GlcNAc(b1-4)GlcNAc. The gist of the method: as §1
In experiment [12] the target is Man(a1-2)Man(a1-2)Man(a1-6)[Man(a1-3)]Man. A digest of the protocol:
as §1

In experiment [13] the target is Man(a1-2)Man(a1-3)[Man(a1-2)Man(a1-6)]Man. A digest of the protocol:
as §1

Experiment [14] concerns the target Man(a1-2)Man(a1-3)[Man(a1-3)[Man(a1-6)]Man(a1-6)]Man(b1-4)GlcNAc(b1-4)GlcNAc. The gist of the method:
as §1

For experiment [15], the target named is Neu5Ac(a2-3)Gal. The gist of the method:
as §1

Experiment [16] deals with Neu5Ac(a2-3)Gal(b1-3)GlcNAc6S. A digest of the protocol: as §1
In experiment [17] the target is Neu5Ac(a2-3)Gal(b1-3)[Neu5Ac(a2-3)Gal(b1-4)]GlcNAc. A digest of the protocol:
as §1

In experiment [18] the target is Neu5Ac(a2-3)Gal(b1-4)GlcNAc(b1-3)Gal(b1-4)GlcNAc. A digest of the protocol:
as §1

Experiment [19] has as its target Neu5Ac(a2-3)Gal(b1-4)[Fuc(a1-3)]GlcNAc(b1-3)Gal(b1-4)[Fuc(a1-3)]GlcNAc(b1-3)Gal(b1-4)[Fuc(a1-3)]GlcNAc. The gist of the method: as §1
Experiment [20] concerns the target Neu5Ac(a2-3)Gal(b1-4)[Fuc(a1-3)]GlcNAc6S. The gist of the method: as §1
In experiment [21] the target is Neu5Ac(a2-6)Gal(b1-4)GlcNAc(b1-2)Man(a1-3)[Neu5Ac(a2-6)Gal(b1-4)GlcNAc(b1-2)Man(a1-6)]Man(b1-4)GlcNAc(b1-4)GlcNAc. The gist of the method:
as §1

Experiment [22] addresses Neu5Gc(a2-3)Gal(b1-3)GlcNAc. A digest of the protocol:
as §1

Experiment [23] has as its target Fuc(a1-2)Gal(b1-4)GlcNAc(b1-3)Gal(b1-4)GlcNAc. A digest of the protocol:
as §1

The target in experiment [24] is Fuc(a1-2)Gal(b1-4)GlcNAc6S. A digest of the protocol: as §1
Experiment [25] addresses Fuc(a1-2)GlcNAc. A digest of the protocol:
as §1

Experiment [26] has as its target Fuc(a1-2)[Gal(a1-3)]Gal(b1-4)[Fuc(a1-3)]GlcNAc. The gist of the method: as §1
Experiment [27] addresses Fuc(a1-2)[GalNAc(a1-3)]Gal(b1-4)[Fuc(a1-3)]GlcNAc. A digest of the protocol:
as §1

For experiment [28], the target named is Fuc(a1-3)[Gal3S(b1-4)]GlcNAc6S. The gist of the method:
as §1

Experiment [29] addresses Gal(a1-4)Gal(b1-4)Gal. The gist of the method:
as §1

For experiment [30], the target named is Gal(b1-3)Gal. The gist of the method:
as §1

In experiment [31] the target is Gal(b1-3)GalNAc(b1-3)Gal(b1-4)GlcNAc. A digest of the protocol: as §1
The target of experiment [32] is Gal(b1-3)[Neu5Ac(b2-6)]GlcNAc. The gist of the method:
as §1

Experiment [33] deals with Gal(b1-4)Glc. A digest of the protocol: as §1
In experiment [34] the target is Gal(b1-4)Glc6S. The gist of the method:
as §1

The target in experiment [35] is Gal(b1-4)GlcNAc(b1-6)[Gal(b1-3)]GalNAc. The gist of the method: as §1
Experiment [36] deals with Gal3S(b1-4)GlcNAc6S. The gist of the method: as §1
The target of experiment [37] is Gal3S6S(b1-4)GlcNAc. A digest of the protocol: as §1
In experiment [38] the target is Gal3S6S(b1-4)GlcNAc6S. The gist of the method: as §1
The target of experiment [39] is GalNAc(a1-3)Gal. A digest of the protocol:
as §1

The target in experiment [40] is Glc(b1-6)Glc. A digest of the protocol: as §1
Experiment [41] addresses Man(a1-2)Man(a1-3)Man. The gist of the method:
as §1

Experiment [42] has as its target Neu5Ac(a2-3)Gal(b1-3)[Fuc(a1-4)]GlcNAc(b1-3)Gal(b1-4)[Fuc(a1-3)]GlcNAc. The gist of the method: as §1
The target in experiment [43] is Neu5Ac(a2-3)Gal(b1-4)GlcNAc6S. A digest of the protocol:
as §1

Experiment [44] deals with Neu5Ac(a2-6)Gal(b1-4)Glc. A digest of the protocol:
as §1

Experiment [45] has as its target Neu5Ac(a2-8)Neu5Ac(a2-8)Neu5Ac(a2-3)[GalNAc(b1-4)]Gal(b1-4)Glc. The gist of the method: as §1
The target of experiment [46] is Neu5Ac(b2-6)Gal(b1-4)GlcNAc. The gist of the method: as §1

The sample as a whole holds a higher share of the strongest signals than the screen did.

B1: CVNH0 (Neurospora crassa), Q7S6U4 (protein)
chain: GSHIGPYMSFHVTAEDARIEVRDNRTILFARLRREDGEWNDASYELDQIIGNNDGHFQWGGQNFTETAEDIRFHPKEGAAEQPILRARLRDCNGEFHDRDVNLTEIVENVNGEFQAKF
Regarding B1, the “glycan array binding signal (z-score)” value in experiment [1] was -0.372; in experiment [2], 3.75; in [3], -0.436; in experiment [4], -0.423; in experiment [5], -0.427; in [6], -0.186. Besides, the “glycan array binding signal (z-score)” value in [7] was -0.381; in [8] it was -0.362; in [9], -0.391; in experiment [10], -0.44; in experiment [11], 3.89; in experiment [12] it was 3.68. The “glycan array binding signal (z-score)” value in [13] was 4.06; in [14], -0.376; in experiment [15], -0.431; in [16], 0.204; in [17] it was -0.411; in [18], -0.351. Also, the “glycan array binding signal (z-score)” value in experiment [19] was -0.226; in [20] it was -0.433; in [21], -0.408; in experiment [22], -0.433.

B2: FBG3 (Homo sapiens), Q9H4M3 (protein)
chain: MAVGNINELPENILLELFTHVPARQLLLNCRLVCSLWRDLIDLVTLWKRKCLREGFITEDWDQPVADWKIFYFLRSLHRNLLHNPCAEEGFEFWSLDVNGGDEWKVEDLSRDQRKEFPNDQVKKYFVTSYYTCLKSQVVDLKAEGYWEELMDTTRPDIEVKDWFAARPDCGSKYQLCVQLLSSAHAPLGTFQPDPATIQQKSDAKWREVSHTFSNYPPGVRYIWFQHGGVDTHYWAGWYGPRVTNSSITIGPPLP
With B2, the “glycan array binding signal (z-score)” value in [1] was 0.149; in [23], -0.582; in experiment [24], 0.121; in [25] it was -0.096; in experiment [26], 0.034; in experiment [27], 0.422. In addition, the “glycan array binding signal (z-score)” value is 1.94 in [28]; -0.387 in experiment [29]; -0.052 in experiment [30]; -0.569 in experiment [31]; -0.544 in experiment [32]; 0.009 in [33]. The “glycan array binding signal (z-score)” value is 0.065 in experiment [34]; -0.478 in experiment [35]; 2.99 in experiment [36]; 1.73 in experiment [37]; 7.93 in experiment [38]; -0.033 in [39]. Moreover, the “glycan array binding signal (z-score)” value in experiment [40] is 1.71; in experiment [41] it was -0.171; in experiment [42] it was 0.235; in [43], -0.064; in experiment [19], -0.514; in experiment [44] it was -0.34. In addition, the entries for the “glycan array binding signal (z-score)” value in [45] and in experiment [46] were 0.271 and -0.75, respectively.
